Data on seven molecules can be found in PubChem BioAssay.

The nature of assay [1]: P. berghei load reduction in hepatocytes – cell-based, HepG2, luciferase luminescence, HepG2 viability, primary screen (AID 624349; in the data active = parasite load remaining mostly below about 12%, no sharp cut-off; inactive = mostly above about 10%;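 also: 100% = mean of DMSO negative control wells on the same plate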). To be noted: P. berghei liver stage in HepG2, luciferase luminescence, concentration not given here; parasite load remaining: stronger effect = lower value; viability: measured here: HepG2 viability without parasites.
In assay [2] the target is 6-phosphogluconate dehydrogenase, decarboxylating (Homo sapiens) (UniProt P52209). Put plainly: inhibition of human phosphogluconate dehydrogenase – biochemical, recombinant enzyme, NADPH absorbance, primary screen (AID 1159550;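 active = at least 20% inhibition of 6-phosphogluconate dehydrogenase activity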). To be noted: recombinant 6PGD, NADPH absorbance 341 nm; at 10 µM; stronger effect = higher value.
A short description of assay [3]: EMT-state selective cytotoxicity in co-culture – imaging, PC-3E GFP, TEM4-18 mCherry, primary screen (AID 1345086;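 active = compounds killing one labelled cell type while sparing the other, by normalised counts and ratio limits, not self-fluorescent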;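 as to all read-outs here: cells exposed to compound for 72 h before imaging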;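 as to red/green cell ratio (normalised): normalised mesenchymal count divided by normalised epithelial count so high means epithelial killing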). To be noted: PC-3E GFP / TEM4-18 mCherry co-culture, imaging cell counts, at 1 µM; for red/green cell ratio (normalised): actives lie on both sides.
The subject of assay [4] is Aerobactin synthetase IucA (Klebsiella pneumoniae hvKP1). Description: IucA enzyme inhibition, primary screen, biochemical, Spectrum library (AID 1346200; call rule not given here;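 also: 100% = wells without compound and 0% = wells lacking enzyme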). As to conditions: malachite green pyrophosphate, A620, at 8 µM, stronger effect = lower value.
A short description of assay [5]: viability loss with induced miR-34 in A549 – imaging, A549 dox-inducible miR-34, nuclei and caspase counts, primary screen (AID 1347080). As to conditions: A549 miR-34 inducible, Hoechst nuclei count, 48 h.
The nature of assay [6]: MELAS cybrid and Rieske KO viability enhancers – cell-based, MELAS cybrids, Rieske KO mouse fibroblasts, CellTiter-Glo, primary screen (AID 1508586;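 active = mean z-score across replicates of 1.96 or higher in either the MELAS or the Rieske mutant cell line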;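 also: z relative to plate mean and SD of compound and empty wells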). To be noted: low glucose. Background: In ATP-based viability assays light output follows the ATP content of the culture.
Assay [7] deals with NAD(+) hydrolase SARM1 (Homo sapiens) (UniProt Q6SZW1). Put plainly: blocking NAD cleavage by SARM1 SAM-TIR – cell lysate, NAD-Glo luminescence (AID 1508614;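 active = compound whose remaining NAD level is above about 45 nM, limit read from the data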;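 also: higher remaining NAD means stronger inhibition of SARM1 NADase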). To be noted: SAM-TIR HEK293T lysate NADase, at 1 µM, stronger effect = higher value.
The target of assay [8] is Mitogen-activated protein kinase 7 (Homo sapiens) (UniProt Q13164). Put plainly: Gal4-ERK5 driven luciferase induction – cell-based, HTS, primary screen (AID 1508626;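 active = luciferase signal above three times the same-plate solvent-only control wells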;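 also: luciferase driven by Gal4-ERK5 fusion binding five Gal4 sites before minimal TATA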). To be noted: HeLa Gal4-ERK5 transactivation, 18 h, at 5 µM, stronger effect = higher value.
Assay [9] can be described thus: galactose survival enhancers in mitochondrial complex I cybrids – cell-based, galactose medium, ATP luminescence, primary screen (AID 1645843;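 active = z-score of at least 1.8 in each of two replicates, scored against plate mean and spread of sample wells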;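 also: positive z means more ATP and so rescue of galactose-driven cybrid death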). To be noted: complex I mutant cybrid cells, 72 h, stronger effect = higher value.
Assay [10] concerns the target ATP-dependent translocase ABCB1 (Homo sapiens) (UniProt P08183). Description: P-glycoprotein substrate transport blockade – cell-based (AID 377; in the data active = fluorescence slope change above about 50%). As to conditions: MDR1-expressing cells, fluorescent substrate accumulation slope; stronger effect = higher value; concentration not given here.
Assay [11] can be described thus: blockers of polyQ-driven CASP3 activation – cell-based (AID 1583). To be noted: polyglutamine-induced caspase-3 activation, cell assay; stronger effect = higher value;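 tested at 10 µM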.
Assay [12] can be described thus: yeast 75Q aggregation reduction – 75Q-TubU reporter (AID 1593). As to conditions: Yeast 75Q polyglutamine aggregation reporter.
Assay [13] can be described thus: restoration of touch response, mutant HTT neurons – whole organism, C. elegans mechanosensory neurons, N-terminal huntingtin (AID 1599). To be noted: C. elegans polyQ-huntingtin mechanosensory neurons, stronger effect = higher value.
Assay [14] is described as follows: blockers of cytochrome c efflux from mitochondria – biochemical, purified mitochondria (AID 1603).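 Also: mouse liver mitochondria challenged with calcium chloride; signal normalized to the plate average as 100%.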 To be noted: stronger effect = lower value.
Assay [15] in a line: polyglutamine aggregate formation blockers (AID 1604). As to conditions: polyglutamine-induced protein aggregation inhibition assay; stronger effect = higher value; tested at 2.5 µM.
The nature of assay [16]: glutamate transport activators, MN-1 cells, MN-1 cell line (AID 1612).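 Also: tested at 1 µM final; 0% = mean of DMSO vehicle wells on each plate; positive means more glutamate uptake than control and negative means less.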 To be noted: MN-1 motor neuron cells, stronger effect = higher value.
A short description of assay [17]: GFP-Q80 aggregate reduction, neuronal-like cells, cell-based, NGF-treated PC12, GFPQ80 (AID 1614).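 Also: lower means fewer inclusions and 0 means no inclusions at all.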 To be noted: PC12 NGF-treated GFP-polyQ80 inclusion reduction.
The nature of assay [18]: 75Q-TubH aggregate inhibition, S. cerevisiae, yeast (AID 1616). As to conditions: S. cerevisiae 75Q-TubH polyglutamine aggregation suppression; stronger effect = higher value.
A short description of assay [19]: compounds altering viability of human ES cells (AID 493140; call rule not given here;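 also: cells exposed to compounds for four days before counting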). As to conditions: human embryonic stem cell survival screen; stronger effect = higher value.
In assay [20] the test system is Aerobactin synthetase IucA (Klebsiella pneumoniae, hypervirulent). Put plainly: biochemical IucA inhibition screen of LOPAC library by absorbance (AID 1346212; call rule not given here;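 also: 100% = no compound wells and 0% = no enzyme wells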). As to conditions: IucA enzyme assay, absorbance (OD) readout; stronger effect = lower value;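 tested at 8 µM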.
Setting [21] is: measured here: epithelial PC-3E GFP cell survival.
Where [22] appears, read: measured here: mesenchymal TEM4-18 mCherry cell survival.
Setting [23] is: measured here: relative caspase fold change +Dox/-Dox.
Setting [24] is: measured here: total cells with miR-34 induction, stronger effect = lower value.
Setting [25] is: measured here: total cells without miR-34 induction.
Setting [26] is: MELAS cybrid survival, CellTiter-Glo 48 h, stronger effect = higher value.
The mark [27] stands for this setting: Rieske KO mouse fibroblast survival, CellTiter-Glo 72 h.

“And” between values parts separate entries of the source, which are not always exact repeats. Equal values may be shown once. Results filed as inconclusive are left out. For some of these results: Potency and affinity values are given separately. The source made the active and inactive calls.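 The calls were made as follows, unless noted: active = compounds whose cell count with miR-34 switched on is under 0.7 times the count with it off; inactive = the rest.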

One may read the viability as a read-out of living cells in per cent, often relative to untreated cells. Usually inhibition stands for the drop in the measured response relative to a control, in per cent. Broadly, the remaining activity is the signal under treatment as a percentage of the control signal.

Mitogen-activated protein kinase 7 (Homo sapiens), sequence (Q13164 whole entry, looked up, the tested form may be a part): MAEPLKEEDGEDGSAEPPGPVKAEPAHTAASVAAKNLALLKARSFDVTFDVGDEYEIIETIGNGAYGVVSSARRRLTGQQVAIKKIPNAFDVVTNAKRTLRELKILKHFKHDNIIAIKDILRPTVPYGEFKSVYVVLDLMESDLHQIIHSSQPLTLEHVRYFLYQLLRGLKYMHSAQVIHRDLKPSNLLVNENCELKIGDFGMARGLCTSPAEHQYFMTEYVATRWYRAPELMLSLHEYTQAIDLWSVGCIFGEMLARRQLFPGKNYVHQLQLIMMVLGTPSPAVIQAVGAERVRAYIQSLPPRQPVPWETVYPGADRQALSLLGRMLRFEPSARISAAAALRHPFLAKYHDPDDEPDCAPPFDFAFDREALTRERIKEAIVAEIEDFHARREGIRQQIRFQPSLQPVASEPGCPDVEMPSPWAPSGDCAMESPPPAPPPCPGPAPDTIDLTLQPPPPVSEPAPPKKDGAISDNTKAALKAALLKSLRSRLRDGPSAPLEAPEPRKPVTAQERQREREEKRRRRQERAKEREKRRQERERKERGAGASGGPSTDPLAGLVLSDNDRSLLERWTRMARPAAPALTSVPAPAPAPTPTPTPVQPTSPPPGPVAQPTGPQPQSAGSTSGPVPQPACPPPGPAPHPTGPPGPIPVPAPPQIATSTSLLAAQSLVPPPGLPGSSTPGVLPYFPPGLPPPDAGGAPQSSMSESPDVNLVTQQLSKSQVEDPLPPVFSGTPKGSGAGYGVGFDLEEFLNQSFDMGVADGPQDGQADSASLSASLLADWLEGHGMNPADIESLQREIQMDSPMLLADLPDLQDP
6-phosphogluconate dehydrogenase, decarboxylating (Homo sapiens), sequence (P52209 whole entry, looked up): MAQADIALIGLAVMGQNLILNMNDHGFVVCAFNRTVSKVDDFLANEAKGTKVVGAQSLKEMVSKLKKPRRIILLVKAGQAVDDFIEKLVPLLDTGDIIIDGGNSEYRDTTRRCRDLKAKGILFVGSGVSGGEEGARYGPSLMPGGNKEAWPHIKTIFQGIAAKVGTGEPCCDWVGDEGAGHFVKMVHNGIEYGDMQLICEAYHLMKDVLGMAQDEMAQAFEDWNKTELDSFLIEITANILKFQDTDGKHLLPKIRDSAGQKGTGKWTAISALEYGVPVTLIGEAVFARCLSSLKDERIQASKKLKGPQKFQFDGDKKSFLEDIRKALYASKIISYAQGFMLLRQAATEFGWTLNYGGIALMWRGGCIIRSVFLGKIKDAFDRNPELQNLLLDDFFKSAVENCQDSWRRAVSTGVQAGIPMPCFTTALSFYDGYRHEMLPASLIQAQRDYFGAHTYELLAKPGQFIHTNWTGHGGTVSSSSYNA
NAD(+) hydrolase SARM1 (Homo sapiens), sequence (Q6SZW1 whole entry, looked up, the tested form may be a part): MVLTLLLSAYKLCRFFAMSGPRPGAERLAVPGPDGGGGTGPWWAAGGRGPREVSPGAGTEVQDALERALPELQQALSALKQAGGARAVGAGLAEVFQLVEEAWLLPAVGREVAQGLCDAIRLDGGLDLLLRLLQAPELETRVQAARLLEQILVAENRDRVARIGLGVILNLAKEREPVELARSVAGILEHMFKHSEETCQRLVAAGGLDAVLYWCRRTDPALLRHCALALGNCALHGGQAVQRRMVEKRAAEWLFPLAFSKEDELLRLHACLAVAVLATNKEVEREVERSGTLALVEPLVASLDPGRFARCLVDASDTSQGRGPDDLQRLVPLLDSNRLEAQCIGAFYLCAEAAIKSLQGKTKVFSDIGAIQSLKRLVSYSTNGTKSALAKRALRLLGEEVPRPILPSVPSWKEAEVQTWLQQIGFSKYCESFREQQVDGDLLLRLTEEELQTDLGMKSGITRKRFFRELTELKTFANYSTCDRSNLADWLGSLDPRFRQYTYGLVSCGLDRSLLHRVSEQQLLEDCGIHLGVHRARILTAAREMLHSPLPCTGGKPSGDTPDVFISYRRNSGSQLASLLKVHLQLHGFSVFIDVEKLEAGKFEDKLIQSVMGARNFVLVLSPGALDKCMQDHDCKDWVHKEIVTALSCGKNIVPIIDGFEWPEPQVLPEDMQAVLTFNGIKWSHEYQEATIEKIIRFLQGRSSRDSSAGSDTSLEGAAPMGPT
ATP-dependent translocase ABCB1 (Homo sapiens), sequence (P08183 whole entry, looked up): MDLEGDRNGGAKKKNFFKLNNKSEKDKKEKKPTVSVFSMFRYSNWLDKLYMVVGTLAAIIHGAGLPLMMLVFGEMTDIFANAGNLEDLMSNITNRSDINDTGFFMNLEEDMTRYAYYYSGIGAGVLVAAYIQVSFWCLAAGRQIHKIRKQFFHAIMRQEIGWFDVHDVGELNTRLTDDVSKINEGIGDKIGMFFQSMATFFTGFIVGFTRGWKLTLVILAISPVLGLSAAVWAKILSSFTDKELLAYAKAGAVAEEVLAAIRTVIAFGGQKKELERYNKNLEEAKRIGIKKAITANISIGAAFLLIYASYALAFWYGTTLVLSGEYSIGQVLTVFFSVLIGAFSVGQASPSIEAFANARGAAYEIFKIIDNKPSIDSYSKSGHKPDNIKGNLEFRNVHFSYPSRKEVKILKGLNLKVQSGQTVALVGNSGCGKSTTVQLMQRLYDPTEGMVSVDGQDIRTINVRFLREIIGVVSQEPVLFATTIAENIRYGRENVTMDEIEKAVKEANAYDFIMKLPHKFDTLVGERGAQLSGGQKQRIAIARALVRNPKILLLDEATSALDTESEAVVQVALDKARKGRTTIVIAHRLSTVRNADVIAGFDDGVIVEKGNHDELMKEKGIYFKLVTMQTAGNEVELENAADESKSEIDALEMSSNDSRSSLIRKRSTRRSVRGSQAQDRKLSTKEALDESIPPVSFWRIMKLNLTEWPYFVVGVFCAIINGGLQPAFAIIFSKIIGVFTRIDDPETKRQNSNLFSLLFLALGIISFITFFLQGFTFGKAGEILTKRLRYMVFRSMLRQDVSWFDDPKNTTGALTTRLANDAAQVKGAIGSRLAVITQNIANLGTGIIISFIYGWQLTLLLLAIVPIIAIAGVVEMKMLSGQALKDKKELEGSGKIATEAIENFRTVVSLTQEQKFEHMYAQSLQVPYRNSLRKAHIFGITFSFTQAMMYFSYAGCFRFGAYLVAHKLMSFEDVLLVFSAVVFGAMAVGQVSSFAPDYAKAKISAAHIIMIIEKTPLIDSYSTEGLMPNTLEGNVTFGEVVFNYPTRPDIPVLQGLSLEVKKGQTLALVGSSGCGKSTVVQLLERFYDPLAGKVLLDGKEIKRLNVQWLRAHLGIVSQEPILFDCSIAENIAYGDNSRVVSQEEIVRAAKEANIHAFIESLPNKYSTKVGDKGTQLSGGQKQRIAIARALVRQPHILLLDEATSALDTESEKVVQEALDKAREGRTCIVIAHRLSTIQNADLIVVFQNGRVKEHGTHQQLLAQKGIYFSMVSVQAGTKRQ

With `NC(=O)CS(=O)C(c1ccccc1)c1ccccc1` (stereo not drawn), in assay [1], the parasite load remaining is 153% (inactive) and 44.2% (inactive) and 93% (inactive). Moreover, the viability in assay [1] is 83% and 104% and 71.7%. In addition, in assay [2], the inhibition was -7.07% (inactive). The red/green cell ratio (normalised) in assay [3] was 1.19 (inactive). Also, the normalised cell number in assay [3] (setting [21]) was 1.04; in assay [3] (setting [22]), 1.24. Also, the activity remaining in assay [4] is 120% (inactive). Moreover, the fold change was 0.912 (inactive) and 0.928 (inactive) and 0.913 (inactive) in assay [5] (stronger effect = lower value); 0.934 and 0.471 and 9.69 in [5] (setting [23]). For the same molecule, the cell count in assay [5] (setting [24]) is 8970 and 9060 and 12100; in [5] (setting [25]), 9830 and 9770 and 13200. Further, the z-score is 0.264 (inactive) in assay [6] (setting [26]), 0.0685 in assay [6] (setting [27]) and 0.66 (inactive) in assay [9]. Further, the remaining NAD in assay [7] was 10 nM (inactive). Further, the luciferase signal in assay [8] is 40 AU (inactive).

As for `C=C[C@H]1CN2CC[C@H]1C[C@H]2[C@H](O)c1ccnc2ccccc12`, in assay [10], the fluorescence slope change was 71.3% (active). Further, the inhibition in assay [11] was 21%; in assay [2], 5.53% (inactive). In assay [12], the score is 1.18. This molecule also returned a rescue above control in assay [13] of 0.34. Also, the cytochrome c release ratio in assay [14] is 0.75. The inhibition of aggregation in assay [15] amounted to 48.7%. Moreover, the glutamate uptake change in [16] was -2.27%. The molecule further came in with an inclusion score in assay [17] of 2. This molecule came in with an aggregation suppression score in assay [18] of 1.28. The parasite load remaining in [1] was 56.2% (inactive) and 85.6% (inactive) and 31.1% (inactive). In assay [1], the viability is 103% and 68.9% and 98.9%. Further, the red/green cell ratio (normalised) in [3] is 1.04 (inactive). The normalised cell number in assay [3] (setting [21]) came to 1.08; in assay [3] (setting [22]) it was 1.12. In addition, in assay [4], the activity remaining is 97.1% (inactive). For the same molecule, the fold change is 0.86 (inactive) and 0.872 (inactive) in assay [5] (stronger effect = lower value); 1.26 and 3.36 in assay [5] (setting [23]). The cell count in [5] (setting [24]) is 9250 and 11500; in assay [5] (setting [25]) it was 10800 and 13200. Further, the remaining NAD in assay [7] was 10 nM (inactive). Also, the luciferase signal in assay [8] was 48 AU (inactive).

Turning to `C[C@@H]1OC(O[C@H]2CC[C@]3(C=O)[C@H]4CC[C@]5(C)C(C6=CC(=O)OC6)CC[C@]5(O)[C@@H]4CC[C@]3(O)C2)[C@H](O)[C@H](O)[C@H]1O` (stereo partly drawn), the inhibition in assay [2] is 2.25% (inactive).

As for `CCCCCCCCCc1ccc(O)cc1`, the inhibition in [2] was 10.5% (inactive). The red/green cell ratio (normalised) in assay [3] was 0.85 (inactive). The normalised cell number worked out at 1.34 in assay [3] (setting [21]) and 1.14 in [3] (setting [22]).

Regarding `Cc1nccc2c1[nH]c1ccccc12`, the survival in [19] was 12.2 (inactive). Further, the parasite load remaining in [1] was 94.4% (inactive) and 63.5% (inactive). Besides, in assay [1], the viability is 116% and 79%. For the same molecule, the inhibition in assay [2] is -8.63% (inactive). Besides, in [3], the red/green cell ratio (normalised) is 0.96 (inactive). The values for the normalised cell number in [3] (setting [21]) and in assay [3] (setting [22]) were 0.91 and 0.87, respectively. In addition, the activity remaining in assay [4] was 102% (inactive). The remaining activity in assay [20] was 99.4% (inactive). Moreover, the fold change in assay [5] (stronger effect = lower value) was 0.91 (inactive) and 0.859 (inactive); in assay [5] (stronger effect = lower value, cell number ratio, induced over uninduced) it was 0.856 (inactive); in assay [5] (setting [23]), 1.74 and 1.56 and 1.32. Also, the cell count in assay [5] (setting [24]) is 8890 and 7490 and 7920; in assay [5] (setting [25]), 9780 and 8760 and 9220. Further, in assay [8], the luciferase signal was 132 AU (inactive). Besides, the z-score in assay [9] is -0.38 (inactive) and -0.595 (inactive).

On to `C=C[C@H]1CN2CCC1C[C@H]2[C@H](OC(=O)OCC)c1ccnc2ccc(OC)cc12` (stereo partly drawn), for which, in [2], the inhibition was 4.32% (inactive).

Turning to `O=C1CC[C@@]2(O)[C@H]3Cc4ccc(O)c5c4[C@@]2(CCN3CC2CC2)[C@H]1O5`, in [10], the fluorescence slope change is 79.9% (active). Further, in [19], the survival is 16.1 (inactive). In assay [2], the inhibition is 9.6% (inactive). The remaining activity in [20] was 118% (inactive). Further, the fold change in [5] (stronger effect = lower value) is 0.971 (inactive) and 0.94 (inactive) and 0.843 (inactive); in [5] (setting [23]), 1.34 and 1.14 and 0.908. Besides, the cell count in assay [5] (setting [24]) is 11000 and 9230 and 9370; in assay [5] (setting [25]), 11300 and 9820 and 11100. In addition, the z-score was 0.477 (inactive) and 0.601 (inactive) in [6] (setting [26]); 0.069 and -0.0949 in assay [6] (setting [27]); 0.66 (inactive) and 0.275 (inactive) in assay [9]. Besides, the remaining NAD in assay [7] was 10 nM (inactive). Moreover, in assay [8], the luciferase signal was 48 AU (inactive).
